The structures appear in SMILES notation. Measured potencies and affinities stand elsewhere. Activity calls are given as the source filed them. Cut-off not given; nearly all actives show IC50 up to about 0.91 µM.

The target of this experiment is Calcium-dependent protein kinase 4 (Plasmodium falciparum (isolate 3D7)) (UniProt Q8IBS5). Kind of experiment: PfCDPK4 kinase inhibitors, biochemical, TCAMS library (AID 1159588). The settings on record: recombinant PfCDPK4, Kinase-Glo ATP depletion luminescence. (In Kinase-Glo more light means more ATP remaining.)
Chain of Calcium-dependent protein kinase 4 (Plasmodium falciparum (isolate 3D7)) (Q8IBS5 whole entry, looked up): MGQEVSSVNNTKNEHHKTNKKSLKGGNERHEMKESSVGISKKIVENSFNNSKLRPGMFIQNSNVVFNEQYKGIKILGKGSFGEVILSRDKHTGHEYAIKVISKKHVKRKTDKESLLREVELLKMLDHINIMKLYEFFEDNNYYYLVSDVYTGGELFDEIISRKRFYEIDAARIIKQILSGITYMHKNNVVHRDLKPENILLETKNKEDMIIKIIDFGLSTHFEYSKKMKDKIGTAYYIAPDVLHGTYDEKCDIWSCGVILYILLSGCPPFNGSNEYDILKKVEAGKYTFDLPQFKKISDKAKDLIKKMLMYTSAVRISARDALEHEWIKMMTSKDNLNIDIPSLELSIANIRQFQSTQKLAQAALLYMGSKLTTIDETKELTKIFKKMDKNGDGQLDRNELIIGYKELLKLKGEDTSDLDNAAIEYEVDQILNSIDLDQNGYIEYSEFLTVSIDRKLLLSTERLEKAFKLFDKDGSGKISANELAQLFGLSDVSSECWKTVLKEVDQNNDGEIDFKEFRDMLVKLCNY
As for `CN(Cc1ccncc1)C(Cc1ccccc1)C1CCN(Cc2ccc(O)c(Cl)c2)CC1` (stereo not given), the result was inactive.

Turning to `Clc1ccccc1CN1CCC(NCc2cccc(-n3ccnc3)c2)CC1`, the result was inactive.

`CCN1CCC(N(Cc2ccc(-c3ccc(C(F)(F)F)cc3)cc2)C(=O)Cn2c(CCc3cccc(F)c3F)cc(=O)c3cn(C)nc32)CC1`: the outcome was inactive.

In the case of `CC[C@H]1CN2CCc3cc(OC)c(OC)cc3[C@@H]2C[C@@H]1CC1=NCCc2c1[nH]c1ccc(OCc3ccccc3)cc21`, the outcome was inactive.

Take `Nc1ncc(-c2ccsc2)c2ccc(-c3cnc[nH]3)cc12`: the outcome was inactive.

Take `Cc1c(C)c2c(c(C)c1O)CC[C@@](C)(C(=O)N1CCC(CCN3CCC(c4c[nH]c5ccccc45)CC3)CC1)O2`: the outcome was inactive.

Consider `Cc1ccc(NC(=O)Nc2ccc(Cl)cc2)cc1-c1cccc(C(=O)Nc2ccc(F)cc2)c1`, for which the outcome was inactive.

Turning to `N#Cc1cc([N+](=O)[O-])ccc1-n1nc(C(N)=O)n(Cc2cccc(F)c2)c1=S`, the result was inactive.

Regarding `Cc1ccccc1C1CCN(C2CCC(NC(=O)c3ccc(-c4cc(C(F)(F)F)nn4C)s3)CC2)CC1` (stereo not given), the outcome was inactive.

For `CC1(C)N=C(N)N=C(N)N1OCc1cc2ccccc2cc1CON1C(N)=NC(N)=NC1(C)C`, the outcome was inactive.

On to `Cc1cc(N[C@@H](CC(C)C)C(=O)NCc2cccs2)nc(NCCc2ccc(F)cc2)n1`, for which the outcome was inactive.

`O=C(N[C@@H](Cc1ccccc1)[C@H](O)CNC1CCCCC1)c1cc(C2CCCC2)cc(N2CCCC2=O)c1`: the outcome was inactive.

Take `O=C(Nc1ccc(Cl)cc1)c1ccc(CN2CCCN(Cc3cccc(O)c3)CC2)cc1`: the result was inactive.

In the case of `COc1ccc(N2CCN(CCCCNC(=O)c3ccc(NC(=O)c4cc(C(F)(F)F)cc(C(F)(F)F)c4)cc3)CC2)cc1OC`, the outcome was inactive.

In the case of `CS(=O)(=O)CCNCc1cc(-c2cc3ncnc(Nc4ccc(OCc5cccc(F)c5)c(Cl)c4)c3s2)cs1`, the outcome was inactive.

Turning to `OCC1CCN(Cc2cccc(-c3cccc(-c4nc5ccc(C(F)(F)F)cc5[nH]4)c3)c2)CC1`, the result was inactive.

`CCN(CCCNc1nc(=S)[nH]c2cc(OC)c(OC)cc12)c1ccccc1`: the outcome was inactive.

On to `Cc1cc(=O)[nH]c(/N=C(/N)NOCc2ccccc2)n1`, for which the outcome was inactive.

Consider `O=C(Nc1cccc(-c2ccc(-c3nc4ccccc4[nH]3)cc2)c1)Nc1ccc(F)c(F)c1F`, for which the outcome was inactive.

`CC(C)c1ccc(NS(=O)(=O)c2cccc(C(=O)NC3CCN(CC4CCCCC4)CC3)c2)cc1`: the outcome was inactive.

In the case of `CC(C)(C)c1ccc2nc(-c3ccc(/C=C/C(=O)NC4CCN(Cc5ccccc5)CC4)cc3)[nH]c2c1`, the result was inactive.

`COc1cccc(C=NNc2cc(C)nc3c(OC)cccc23)c1`: the result was inactive.

As to `O=C(/C=C/c1ccc(Cl)c(Cl)c1)NCCCCCN1CCCC(CNC(=O)Nc2ccc(Oc3ccccc3)cc2)C1` (stereo not given), the result was inactive.

On to `CC(C)CNCc1cccc(-c2cccc(CN(CCN(C)C)C(=O)NCCc3ccccc3)c2)c1`, for which the outcome was inactive.

As for `CC(C)(c1ccccc1)c1ccc(O)c(CN2CCOCC2)c1`, the result was inactive.

On to `CC1CCN(C(=O)C(Cc2c[nH]c3ccccc23)NS(=O)(=O)c2ccc(Cl)cc2)CC1` (stereo not given), for which the outcome was inactive.

Consider `O=C1NC(=O)C(c2ccc(Cl)cc2)=C1Nc1cccc(S(=O)(=O)C(F)(F)F)c1`, for which the result was inactive.

Regarding `COc1ccc(N2C(=O)c3c(c4ccccc4n3C)C2c2ccccc2O)cc1` (stereo not given), the outcome was inactive.

`CCCCC(=O)Nc1nonc1-c1ccc(OCC)c(OCC)c1`: the outcome was inactive.

For the compound `CN(C(=O)/C=C/c1c(Cl)cccc1Cl)C1CCN(CCCCCNC(=O)/C=C/c2ccc(Cl)c(Cl)c2)CC1`, the outcome was inactive.

Take `CCn1c(-c2cc(C)on2)nc2cnc(Oc3ccc(C(=O)N4CC(=O)N(C)C4C(C)(C)C)cc3)cc21` (stereo not given): the result was inactive.

Consider `COc1cc2nc(N3CCC(CNC(=O)c4ccc(-c5ccc(C(=O)N(C)C)cc5C)cc4)CC3)nc(N3CCN(C)CC3)c2cc1OC`, for which the outcome was inactive.

With `Cc1[nH]c(C)c(-c2csc3ccccc23)c(=O)c1Cl`, the outcome was inactive.

Consider `COc1cc2nc(N3CCN(C(=O)c4cccc(I)c4)CC3)nc(N)c2cc1OC`, for which the result was inactive.

`Cc1cc(NC(=O)c2cccs2)ccc1OC1CCN(Cc2ccc(C#N)cc2)CC1`: the outcome was inactive.

Consider `COc1ccc(NC(=O)c2ccc(-c3nc(-c4cccc(C(F)(F)F)c4)cs3)cc2)cc1N1CCN(C)CC1`, for which the outcome was inactive.

On to `CC(C)C[C@@H](CNC[C@H](CC(C)C)NC(=O)OC(C)(C)C)NC(=O)OC(C)(C)C`, for which the outcome was inactive.

As for `COc1cc(NCC(CN)Cc2ccc3c(c2)OCO3)nc2ccccc12` (stereo not given), the outcome was inactive.

Regarding `Cc1cc2nc(-c3ccc(SCC(=O)Nc4ccc5c(c4)OCCO5)nc3)[nH]c2cc1C`, the outcome was inactive.

With `O=C(C=Cc1ccc(Cl)c(Cl)c1)NCCCCCN1CCCC(CCCNC(=O)c2cccs2)C1` (stereo not given), the outcome was inactive.

For the origin of these results see PubChem BioAssay.
